Source: PubChem BioAssay AID1159580 (chemical genetic matrix, 2015)
Out of some 5,500 compounds screened, about 2,000 (36%) were called active. Inconclusive results (about 18%) are left out. Rule as the data show it: active = normalized growth mostly below about 0.91 (no sharp cut-off); inconclusive = no clear call, values can overlap the other calls; inactive = mostly above about 0.92. This is one part of the list.

Experiment: chemical genetic growth profiling, strain panel (AID 1159580);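 also: tested at 20 µM; growth read once vehicle control cultures reached saturation at 30 °C; 1 = growth at the plate median or of vehicle wells; lower values mean less growth of the strain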
Settings: S. cerevisiae deletion strains, growth OD
[1] = locus YDL101C, strain DUN1, active compounds read low
[2] = locus YHR030C, strain SLT2, active compounds read low

Measured: normalized growth

O=[N+]([O-])c1cc(C(F)(F)F)ccc1-n1ccc(-c2cccs2)n1
inactive: locus YAR019C, strain CDC15, active compounds read low 0.953 | locus YBL105C, strain PKC1, active compounds read low 0.952 | locus YBR135W, strain CKS1, active compounds read low 0.948 | locus YBR136W, strain MEC1, active compounds read low 0.954 | locus YBR160W, strain CDC28, active compounds read low 0.956 | locus YDL017W, strain CDC7, active compounds read low 0.955 | locus YDL028C, strain MPS1, active compounds read low 0.958 | [1] 0.959 | locus YDL108W, strain KIN28, active compounds read low 0.951 | locus YDL132W, strain cdc53, active compounds read low 0.96 | locus YDL214C, strain PRR2, active compounds read low 0.88 | locus YDR052C, strain DBF4, active compounds read low 0.951 | locus YDR054C, strain cdc34, active compounds read low 0.95 | locus YDR226W, strain ADK1, active compounds read low 0.952 | locus YDR477W, strain SNF1, active compounds read low 0.879 | locus YER123W, strain YCK3, active compounds read low 0.846 | locus YER133W, strain GLC7, active compounds read low 0.846 | locus YFL009W, strain cdc4, active compounds read low 0.952 | locus YFL029C, strain CAK1, active compounds read low 0.952 | locus YFR003C, strain YPI1, active compounds read low 0.951 | locus YFR019W, strain FAB1, active compounds read low 0.945 | locus YFR028C, strain CDC14, active compounds read low 0.952 | locus YGR040W, strain KSS1, active compounds read low 0.882 | locus YGR052W, strain FMP48, active compounds read low 0.933 | locus YGR092W, strain DBF2, active compounds read low 0.754 | locus YHR079C, strain IRE1, active compounds read low 0.87 | locus YHR082C, strain KSP1, active compounds read low 0.968 | locus YHR205W, strain SCH9, active compounds read low 0.913 | locus YIL147C, strain SLN1, active compounds read low 0.957 | locus YJL095W, strain BCK1, active compounds read low 0.863 | locus YJL128C, strain PBS2, active compounds read low 0.897 | locus YJL157C, strain FAR1, active compounds read low 0.84 | locus YJR016C, strain ILV3, active compounds read low 0.958 | locus YJR066W, strain TOR1 (second series), active compounds read low 0.839 | locus YJR066W, strain TOR1, active compounds read low 0.889 | locus YKL048C, strain ELM1, active compounds read low 0.914 | locus YKL067W, strain YNK1, active compounds read low 0.88 | locus YKL101W, strain HSL1, active compounds read low 0.875 | locus YKL193C, strain SDS22, active compounds read low 0.957 | locus YKL203C, strain TOR2, active compounds read low 0.919 | locus YLR133W, strain CKI1, active compounds read low 0.88 | locus YLR403W, strain SFP1, active compounds read low 0.804 | locus YML070W, strain DAK1, active compounds read low 0.87 | locus YMR001C, strain CDC5, active compounds read low 0.947 | locus YMR205C, strain PFK2 (second series), active compounds read low 0.896 | locus YMR277W, strain FCP1, active compounds read low 0.958 | locus YNL006W, strain LST8, active compounds read low 0.956 | locus YNL020C, strain ARK1, active compounds read low 0.861 | locus YNL161W, strain CBK1, active compounds read low 0.949 | locus YNL183C, strain NPR1, active compounds read low 0.92 | locus YNL207W, strain RIO2, active compounds read low 0.947 | locus YNL222W, strain SSU72, active compounds read low 0.965 | locus YNL307C, strain MCK1 (second series), active compounds read low 0.862 | locus YOL078W, strain AVO1, active compounds read low 0.952 | locus YOL136C, strain PFK27, active compounds read low 0.883 | locus YOR061W, strain CKA2, active compounds read low 0.827 | locus YOR119C, strain RIO1, active compounds read low 0.932 | locus YOR231W, strain MKK1, active compounds read low 0.886 | locus YOR329C, strain SCD5, active compounds read low 0.947 | locus YPL031C, strain PHO85, active compounds read low 0.872 | locus YPL153C, strain RAD53, active compounds read low 0.92 | locus YPL204W, strain HRR25, active compounds read low 0.885 | locus YPL209C, strain IPL1, active compounds read low 0.959 | locus YPL256C, strain CLN2, active compounds read low 0.864 | locus YPR025C, strain CCL1, active compounds read low 0.95 | locus YPR106W, strain ISR1, active compounds read low 0.954 | locus YPR111W, strain DBF20, active compounds read low 0.936 | strain NNK1, active compounds read low 0.926 | strain TSCII, active compounds read low 0.955
active: [2] 0.76 | locus YLR113W, strain HOG1, active compounds read low 0.789

FC(F)(F)c1ccnc(-n2ccc(-c3cccs3)n2)n1
inactive: locus YAL013W, strain DEP1, active compounds read low 0.94 | locus YBR229C, strain ROT2, active compounds read low 0.964 | locus YCL061C, strain MRC1, active compounds read low 0.926 | [1] 0.916 | locus YDR150W, strain NUM1, active compounds read low 0.987 | locus YEL061C, strain CIN8, active compounds read low 0.946 | locus YGR078C, strain PAC10, active compounds read low 0.973 | locus YGR229C, strain SMI1, active compounds read low 0.972 | locus YHR087W, strain rtc3, active compounds read low 1.01 | locus YJR043C, strain POL32, active compounds read low 0.963 | locus YJR075W, strain HOC1, active compounds read low 0.964 | locus YKL190W, strain CNB1, active compounds read low 0.952 | locus YLR058C, strain SHM2 (second series), active compounds read low 0.982 | locus YML094W, strain GIM5, active compounds read low 0.887 | locus YMR219W, strain ESC1, active compounds read low 0.995 | locus YMR263W, strain SAP30, active compounds read low 0.955 | locus YNL128W, strain TEP1, active compounds read low 0.953 | locus YNL153C, strain GIM3, active compounds read low 0.955 | locus YNL322C, strain KRE1, active compounds read low 0.994 | locus YNR030W, strain Alg12, active compounds read low 0.891 | locus YPL055C, strain LGE1, active compounds read low 0.881 | locus YPL241C, strain CIN2, active compounds read low 0.9
active: [2] 0.457 | locus YLR039C, strain RIC1, active compounds read low 0.733 | locus YLR085C, strain ARP6, active compounds read low 0.528 | locus YLR262C, strain YPT6, active compounds read low 0.795 | locus YNL298W, strain CLA4 (second series), active compounds read low 0.815 | locus YOL006C, strain TOP1, active compounds read low 0.64 | locus YPR135W, strain CTF4, active compounds read low 0.535
